Rows were chosen to be rich in hits. Some 11% of all compounds tested hit in one or more screens of this group.
IMPase Li inh: membrane-permeable IMPase blocker, potentiated with lithium | 210,000 tested, 0.35% active | CHO-M1 cells, IP1 TR-FRET (IP-One), carbachol + lithium | Potency, µM (titrated, usually from 59.4 µM), inactives show at the top dose activity, negative = IMPase inhibition, hits mostly inhibitors; active = well fitted inhibition curve with a large enough effect; inconclusive = small, poorly fitted or top-dose-only effect; inactive = no such curve, though single readings can be large or run the other way;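 note: IP1 builds up when IMPase is blocked and the TR-FRET signal falls; potency is the fitted concentration of half-maximal effect; plate controls were basal vehicle for no effect and high inhibitor control for full effect; nearly all actives have a fitted effect of over 50% in size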
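IP1 accumulation measured by competitive TR-FRET in lysed CHO-M1 cells after 30 min compound exposure at 37C, with a small lithium addition to potentiate weak responses. Hill-equation AC50 from ratio and donor-channel data.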
IMPase inh: IMPase inhibition in cells. P97697. CHO-M1 cells, IP1 accumulation, HTRF TR-FRET ratio. inhibition (IP1 accumulation), % at 46.1 µM. 120,000 tested, under 10 active. AID 901; active = well fitted curve in the direction sought with a large enough effect in the signal ratio, not every such curve was filed as active; inconclusive = small, poorly fitted or top-dose-only effect, or a change in a side signal; inactive = no such curve, though single readings can be large or run the other way; the % refers to the signal ratio;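 note: cells stimulated with carbachol in lithium chloride buffer; plate controls were DMSO basal wells for no effect and reference inhibitor wells for full effect; higher means more IMPase inhibition seen as more IP1 and lower FRET ratio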
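Measured: the HTRF emission ratio (665/620 nm) plus the 620 nm donor channel, each fitted to the Hill equation to give AC50. Cells were CHO-M1 given compounds up to 46 uM and a 30 min carbachol stimulation at 37C.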
ALDH1A1 inh: inhibitors of human aldehyde dehydrogenase 1A1 | Purified ALDH1A1, NADH fluorescence, propionaldehyde substrate | P00352 | Potency, µM (titrated, usually from 75.3 µM), for inactives: top-dose activity, negative = inhibition, most hits filed as inhibitors | 220,000 tested, 7.3% active;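 note: potency is the fitted concentration of half-maximal effect; plate controls were no enzyme wells and a reference inhibitor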
Target sequence (P00352 whole entry, looked up): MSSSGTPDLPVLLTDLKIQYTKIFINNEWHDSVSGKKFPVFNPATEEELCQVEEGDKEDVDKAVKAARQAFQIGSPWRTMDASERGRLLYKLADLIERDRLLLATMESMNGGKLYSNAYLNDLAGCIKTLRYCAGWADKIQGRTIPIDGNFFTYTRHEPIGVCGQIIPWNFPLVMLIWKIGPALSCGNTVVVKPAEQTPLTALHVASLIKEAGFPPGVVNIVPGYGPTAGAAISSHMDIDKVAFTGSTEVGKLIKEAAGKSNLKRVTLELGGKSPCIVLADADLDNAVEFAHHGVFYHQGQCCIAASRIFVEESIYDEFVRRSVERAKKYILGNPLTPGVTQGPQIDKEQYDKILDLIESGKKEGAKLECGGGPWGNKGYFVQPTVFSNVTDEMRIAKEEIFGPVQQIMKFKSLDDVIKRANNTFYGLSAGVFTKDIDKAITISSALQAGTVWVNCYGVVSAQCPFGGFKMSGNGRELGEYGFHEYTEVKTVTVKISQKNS
PNC inhibitor: inhibitors of perinucleolar compartment assembly. AID 2417. PC3M PTB-GFP, PNC prevalence imaging, 16 h; hits give low values. activity change (PNC), negative = inhibition, % at 10 µM. 140,000 tested, 3.1% active;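 active = readout at or below -70, meaning at least 70% loss of cells showing the perinucleolar compartment, a nuclear body marking cancer cells; inconclusive = readout between -30 and a set limit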;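 note: plate controls were DMSO wells for no effect and camptothecin positive control wells for full effect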
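Read-out is percentage of cells bearing a perinucleolar compartment, from automated 20x imaging of fixed, Hoechst-stained PC3M PTB-GFP cells. Cells were seeded 4 h, then exposed 16 h to compound (23 nl of library stock) in duplicate plates.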
HPGD block: HPGD (human) dehydrogenase inhibition. P15428. purified HPGD, NADH fluorescence kinetic, PGE2 substrate. Potency, µM, for the others: top-dose activity change, negative = inhibition, actives largely listed as inhibitors. 150,000 tested, 4.3% active; note: potency is the fitted concentration of half-maximal effect
Target sequence (P15428 whole entry, looked up): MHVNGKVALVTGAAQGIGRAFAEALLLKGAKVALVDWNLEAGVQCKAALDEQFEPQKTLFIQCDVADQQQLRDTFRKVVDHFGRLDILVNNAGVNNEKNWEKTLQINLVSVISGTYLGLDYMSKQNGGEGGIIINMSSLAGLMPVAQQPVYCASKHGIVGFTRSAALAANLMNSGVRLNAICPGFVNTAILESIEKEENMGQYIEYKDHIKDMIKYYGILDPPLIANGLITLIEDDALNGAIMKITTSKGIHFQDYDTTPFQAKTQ
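20 nM HPGD preincubated 15 min at room temperature with compound in 50 mM Tris-HCl pH 8, 0.01% Tween 20. Started with 1 mM NAD+ and 30 uM prostaglandin E2; NADH fluorescence (360/450 nm) read 5 times over 30-s intervals, last minus first.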
Active calls of the source: *; [ ] = another dose, or the depositor's remark. Unless noted, calls come from the whole dose curve; as a rule, active = well fitted inhibition curve with a large enough effect (not every such curve was filed as active); inconclusive = small, poorly fitted or top-dose-only effect, or another doubt; inactive = no such curve, though single readings can be large or run the other way. Unless noted, % is set by controls: 0 for no effect and ±100 for the full control effect.

Screening N#Cc1cc(S(=O)(=O)c2ccccc2)c(N)[nH]c1=O returned IMPase Li inh 13.9%[38.3 µM], IMPase inh -13.8[1.84 µM], ALDH1A1 inh inconclusive, PNC inhibitor -112.9* and HPGD block inconclusive.
Screening COc1c2ccoc2nc2c(OC)c(OCC(OC(C)=O)C(C)(C)O)ccc12 (configuration not stated) returned IMPase Li inh -6.2% and ALDH1A1 inh inconclusive.
C=CCOC(=O)C(C(C)=O)C(NC(=O)OC)c1cccc(F)c1 (configuration not stated) was read as ALDH1A1 inh -13.9%[13.5 µM].
Screening COc1ccc(OCC(=O)NC(Cc2c[nH]c3ccccc23)C(=O)O)cc1 (configuration not stated) returned IMPase inh 5.3.
CCOC(=O)c1sc2nc(C)nc(SCC(=O)NC(C)CCc3ccccc3)c2c1C (configuration not stated) was read as IMPase Li inh 10µM*, ALDH1A1 inh 5.9%, PNC inhibitor 15.0 and HPGD block -3.9%.
For Cc1ccccc1-c1nnc(SCc2ccccc2)o1 the results were IMPase Li inh 27.0%[38.3 µM], IMPase inh inconclusive, ALDH1A1 inh 5.1%, PNC inhibitor inconclusive and HPGD block 22.4µM*.
`CCC(C)n1c(=N)c(C(=O)NCc2ccco2)cc2c(=O)n3cc(C)ccc3nc21` (configuration not stated) gave IMPase inh 18.0.
`Cc1cc2cc(CNC(=O)c3ccc(S(=O)(=O)N4CCOCC4)cc3)ccc2n1C` gave IMPase Li inh 1.0%[38.3 µM], IMPase inh 0.3, ALDH1A1 inh 25.1µM*, PNC inhibitor 21.5 and HPGD block -12.8%.
Screening CCn1c(=O)cc(SCC(=O)NCc2ccc(C)cc2)c2ccccc21 returned IMPase Li inh -9.7%[38.3 µM], IMPase inh -19.8, ALDH1A1 inh -0.7%, PNC inhibitor 25.5 and HPGD block inconclusive.
`Nc1nc(=S)[nH]c2c1C1(CCCC1)Cc1ccccc1-2` gave IMPase Li inh inconclusive, IMPase inh -11.6, ALDH1A1 inh -10.3%, PNC inhibitor 21.6 and HPGD block 12.6µM*.
COC(=O)NC(/C(C(=O)OC)=C(\C)NCc1ccccc1)c1ccc2ccccc2c1 (configuration not stated) was read as ALDH1A1 inh 3.55µM*.
For O=C(CSc1nc2ccccc2c(=O)n1Cc1ccc(C(=O)NC2CC2)cc1)NCc1ccco1 the results were IMPase Li inh 26.2%[38.3 µM], IMPase inh -0.4, ALDH1A1 inh -8.3%, PNC inhibitor -16.8 and HPGD block 2.82µM*.
Screening COC(=O)NC(/C(C(=O)OC)=C(\C)NCc1ccccc1)c1ccccc1 (configuration not stated) returned ALDH1A1 inh 28.0%[13.5 µM].
Cc1cccc(NC(=O)c2cc(S(=O)(=O)c3ccccc3)ccc2Cl)c1 was read as IMPase Li inh 3.1%[38.3 µM], IMPase inh 6.3, ALDH1A1 inh inconclusive, PNC inhibitor -26.4 and HPGD block -13.7%.
`COc1ccc(NC(=O)CSc2nc3ccccc3c3nc4ccccc4n23)cc1` gave IMPase Li inh -9.8%, ALDH1A1 inh -12.1%, PNC inhibitor 34.1 and HPGD block -25.0%.
For Clc1cccc(N2CCN(c3nnnn3-c3ccccc3)CC2)c1 the results were IMPase Li inh 11.2% and ALDH1A1 inh inconclusive.
Screening c1ccc(Nc2ncnc3ccc(-c4cccnc4)cc23)cc1 returned IMPase Li inh 9.9%, ALDH1A1 inh -2.3% and HPGD block -22.4%.
`O=C(CCSc1ccccc1)Nc1nc2c(s1)COc1ccccc1-2` gave IMPase Li inh -17.6%[38.3 µM], IMPase inh 13.2, ALDH1A1 inh 14.1µM*, PNC inhibitor -19.5 and HPGD block -25.6%.
`CN(CCO)Cc1ncccc1O` gave IMPase Li inh -7.0%, ALDH1A1 inh -3.2%[13.5 µM] and HPGD block -10.3%.
`O=C(CNCc1ccc(F)cc1)Nc1ccccc1[N+](=O)[O-]` gave IMPase Li inh 11.2% and ALDH1A1 inh inconclusive.
COC(=O)c1sccc1NC(=O)CSc1nnnn1-c1ccccc1F was read as IMPase Li inh 1.9%[38.3 µM], IMPase inh -14.7, ALDH1A1 inh 14.1µM*, PNC inhibitor inconclusive and HPGD block -15.9%.
`COC(=O)c1c[nH]n2c(=O)c(Cl)c(C)nc12` gave IMPase Li inh -1.5%, ALDH1A1 inh -4.2%, PNC inhibitor -113.4* and HPGD block -11.2%.
`Cc1cc(C)c(C#N)c(SCc2nnc(-c3ccccc3[N+](=O)[O-])o2)n1` gave IMPase Li inh 32.4% and ALDH1A1 inh inconclusive.
Screening CCOC(=O)c1cc(OC(=O)c2cc(OC)cc(OC)c2)n(-c2ccccc2)n1 returned IMPase inh 1.0.
Screening COCCNC(=O)c1cccc(Nc2nc(-c3ccccc3)c3cc(Cl)ccc3n2)c1 returned IMPase Li inh 9.1%, IMPase inh 7.3, ALDH1A1 inh -10.3%, PNC inhibitor -18.6 and HPGD block 28.2µM*.
Screening COc1ccc(C2N(C(=O)N3CCOCC3)CCN2S(=O)(=O)c2ccc(C)cc2)cc1 (configuration not stated) returned IMPase Li inh 29.3%[38.3 µM], IMPase inh -13.9, ALDH1A1 inh -11.2%, PNC inhibitor inconclusive and HPGD block -2.5%.
For C1CCC2(CC1)C1=C(CCCC1)Nc1nnnn12 the results were IMPase Li inh 4.0%[38.3 µM], IMPase inh 6.8, ALDH1A1 inh 28.2µM*, PNC inhibitor inconclusive and HPGD block 2.0%.
`O=C(c1cc(-c2ccco2)nn1-c1cccc(Cl)c1)N1CCCCC1` gave IMPase Li inh 21.2%[38.3 µM], IMPase inh 2.1[1.84 µM], ALDH1A1 inh 3.55µM*, PNC inhibitor inconclusive and HPGD block 1.58µM*.
N#Cc1ccc(NC(=O)N2CCC(c3nc4c(nnn4Cc4cccc(Cl)c4)c(=O)[nH]3)CC2)cc1 was read as IMPase Li inh 4.3%[38.3 µM], IMPase inh -1.8, ALDH1A1 inh -10.9%, PNC inhibitor -23.8 and HPGD block 14.1µM*.
CCCN1C(=O)c2cccc3c(N4CCCCC4)ccc(c23)C1=O was read as IMPase Li inh 1.4%, ALDH1A1 inh 2.9%, PNC inhibitor -88.3* and HPGD block -13.2%.
For COc1ccc(C2Nc3ccccc3C(=O)N2NS(=O)(=O)c2ccccc2)cc1 (configuration not stated) the results were IMPase Li inh -7.0% and ALDH1A1 inh inconclusive.
`CN1/C(=C\C(=S)NC(=O)c2cccc(Br)c2)C(C)(C)c2ccccc21` gave IMPase inh -6.4, ALDH1A1 inh 1µM* and PNC inhibitor -17.6.
Screening CC1O[C@@H](O[C@@H]2C(O)C[C@H](O[C@@H]3C(O)C[C@@H](OC4CC[C@@]5(C)C6CC(O)[C@@]7(C)C(C8=CC(=O)OC8)CC[C@@]7(O)C6CC[C@@H]5C4)OC3C)OC2C)CC(O)[C@H]1O (some centres not stated) returned IMPase Li inh 2.5%, ALDH1A1 inh 8.1% and HPGD block -11.7%.
Screening CCOC(=O)c1c(NC(=O)COc2cccc3c2CCN(CC)C3=O)sc2c1CCC2 returned IMPase Li inh 8.3%, ALDH1A1 inh 6.0%, PNC inhibitor 35.5 and HPGD block inconclusive.

Screening results as filed in PubChem.
